From ChEMBL document CHEMBL1201862, “PubChem BioAssay data set” (2004) come the findings set out here.

The campaign covered roughly 320,000 compounds. About 740 (0.23%) were called active. Another 2% or so got no clear call; they are omitted. The calls are words filed in the database; no cut-off is given here. The full list was thinned out, with actives kept by preference.

This experiment concerns Saccharomyces cerevisiae. Briefly: qHTS Assay for Small Molecule Inhibitors of Mitochondrial Division or Activators of Mitochondrial Fusion. Type of experiment: functional. Particulars: read-out: Potency.
For `O=C(O)Cc1ccccc1Nc1c(Cl)cccc1Cl` [DICLOFENAC SODIUM], the AC50 is 20.6 µM (active).
